High-throughput results (PubChem)
An excerpt weighted towards active compounds, which were near 2.2% of everything screened.
PI4K2A inh: qHTS for small molecular inhibitors of PI4K2A; Phosphatidylinositol 4-kinase type 2-alpha (Homo sapiens), Q9BTU6; purified PI4K2A, ADP-Glo luminescence, 1 h; hits give low values; activity change, negative = inhibition, % at 76.9 µM; 420,000 tested, 0.13% active; AID 1346378, 2018; in the data active = activity change below about -50%; inconclusive = mostly about -30% to -49%
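In this quantitative HTS, ADP production by PI4K2A was quantified luminescently after 1 h at ambient temperature; 100 microM adenosine served as plate-quality control.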
Nrf2 activator: qHTS of Nrf2 Activators; AREc32 ARE-luciferase reporter (MCF7-derived line), luminescence, 24 h; Potency, µM (titrated, usually from 46.1 µM), hits mostly activators; 410,000 tested, 0.31% active; AID 624171, 2012; note: nearly all actives have a fitted effect of over 65% in size
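AREc32 cells carrying an ARE-driven firefly luciferase reporter were seeded at 1000 cells/well in OPTI-MEM with 5% FBS, then exposed to compound for 24 hr at 37 deg C. Luminescence was read with Steady-Glo after 30 min at RT.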
GALK inh: qHTS Assay for Inhibitors of Human Galactokinase (GALK). Potency, µM (highest dose often 57.5 µM), actives largely listed as inhibitors. Purified GALK, Kinase-Glo residual ATP luminescence. P51570. AID 1868, 2009. 270,000 tested, 0.007% active
Target sequence (P51570 whole entry, looked up): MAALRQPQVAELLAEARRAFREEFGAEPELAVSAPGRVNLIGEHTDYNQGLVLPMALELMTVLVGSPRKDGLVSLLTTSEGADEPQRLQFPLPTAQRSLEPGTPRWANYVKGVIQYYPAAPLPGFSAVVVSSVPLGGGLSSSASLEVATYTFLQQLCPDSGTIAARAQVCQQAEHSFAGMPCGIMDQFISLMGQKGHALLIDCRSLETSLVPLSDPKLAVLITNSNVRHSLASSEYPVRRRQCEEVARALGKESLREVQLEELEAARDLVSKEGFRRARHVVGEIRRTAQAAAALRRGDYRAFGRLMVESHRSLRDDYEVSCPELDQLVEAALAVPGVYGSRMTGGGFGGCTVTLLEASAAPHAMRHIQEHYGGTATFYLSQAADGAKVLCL
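Quantitative HTS: GALK 5 nM, ATP 35 uM, galactose 100 uM, 1 h room temperature, then luciferase-based ATP detection.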
miR-21 reporter: qHTS Assay for Modulators of miRNAs and/orActivators of miR-21 | AID 2288, 2010 | Potency, µM (highest dose often 38.3 µM), usual class: activators | HeLa miR-21 FLuc reporter, luciferase, 48 h | 340,000 tested, under 10 active;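 note: miR-21 action dims this reporter so a rising signal means less miR-21 action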
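HeLa cells stably expressing CMV-driven firefly luciferase with a downstream miR-21 binding sequence, endogenously expressing miR-21, were treated with titrations (up to about 40uM final) for 48 hours at 37 degree Celsius. Luciferase luminescence was read after lysis.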
A549 tox: Nrf2 qHTS screen for inhibitors: counterscreen for cytotoxicity; A549 ARE-Fluc cells, CellTiter-Fluor viability, 18-24 h; Potency, µM (titrated, usually from 46 µM), actives largely listed as inhibitors; 390,000 tested, 0.16% active; AID 504648, 2011
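Cytotoxicity counterscreen: CellTiter-Fluor fluorescence was measured in A549 ARE_Fluc cells after 18-24 h of compound exposure in a concentration series. The subsequent BugLite luminescent read reports ARE-luciferase activity.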
Nrf2 inh: Nrf2 qHTS screen for inhibitors; A549 ARE-Fluc reporter, luciferase luminescence, 18-24 h; Potency, µM (highest dose often 46 µM), most hits filed as inhibitors; 360,000 tested, 2.1% active; AID 504444, 2011; note: nearly all actives have a fitted effect of over 60% in size
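Cells were seeded and rested 2 h, then exposed to compounds for 18-24 h. CellTiter-Fluor was read first as a viability measure. BugLite was added 15 min before the final luminescent read of ARE-luciferase activity in A549 cells.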
Each line names hits and unclear results; the compound was inactive in the other large screens. Unless noted, calls come from the whole dose curve; as a rule, active = well fitted curve in the direction sought with a large enough effect; inconclusive = small, poorly fitted or top-dose-only effect, or another doubt; inactive = no such curve, though single readings can be large; an effect the other way counts as inactive or inconclusive.

CC1=C(C(=O)O)N2C(=O)[C@@H](NC(=O)[C@H](N)C3=CCC=CC3)[C@H]2SC1	none (no result: Nrf2 activator, GALK inh, miR-21 reporter, A549 tox, Nrf2 inh)
C/C(=N\Nc1nccnc1Cl)c1ccc(O)cc1	none
O=C(NCC1CCCN1S(=O)(=O)c1cccs1)c1cccc(F)c1 (stereo unspecified)	Nrf2 inh 13µM (no result: GALK inh, miR-21 reporter)
CC(C)(C)c1ccc(N/N=C(\C#N)S(=O)(=O)C(C)(C)C)cc1	A549 tox inconclusive, Nrf2 inh inconclusive
COc1ccc(CCC(=O)Nc2ccc(Cl)c(S(=O)(=O)N3CCCC3)c2)cc1	Nrf2 inh 18µM
CN(CC(=O)Nc1ccc(F)c(Cl)c1)S(=O)(=O)c1cccc2nsnc12	Nrf2 inh 26µM
CC1CCC2(CC1)CCN(CCCOC(=O)NCc1ccc(Cl)cc1)C2=O (stereo unspecified)	none (no result: Nrf2 activator, GALK inh, miR-21 reporter, A549 tox, Nrf2 inh)
COc1ccc(-c2nn(-c3ccccc3)cc2/C=C2/SC(=S)N(CCC(=O)O)C2=O)c(C)c1	A549 tox inconclusive, Nrf2 inh inconclusive
COc1ccc(OCCCC(=O)Nc2ccc(OC)c(S(=O)(=O)N3CCOCC3)c2)cc1	none (no result: GALK inh, miR-21 reporter)
COc1cc(/C=C2/C(=O)N(c3cccc(Br)c3)N=C2C)cc(OC)c1O	PI4K2A inh -54, A549 tox inconclusive (no result: GALK inh)
C/C(=N\Nc1nccnc1Cl)c1ccc(Cl)c(Cl)c1	Nrf2 activator 14µM, Nrf2 inh inconclusive
COc1cc(NC(=O)Cn2nc(C(F)(F)F)c(Br)c2C)cc([N+](=O)[O-])c1	miR-21 reporter inconclusive, A549 tox inconclusive, Nrf2 inh 23µM
CCOC(=O)C1CCCCN1C(=O)[C@@H]1CC=C[C@@H]2CCN(c3ccccc3)C(=O)[C@@H]21 (stereo partly specified)	none (no result: Nrf2 activator, GALK inh, miR-21 reporter, A549 tox, Nrf2 inh)
CC(=O)Nc1cccc(NC(=O)c2cc(-c3cccnc3)nc3ccc(Br)cc23)c1	A549 tox inconclusive, Nrf2 inh 12µM
COc1ccc(-c2nn(-c3ccccc3)cc2/C=C2/SC(=S)N(CCC(=O)O)C2=O)cc1	A549 tox inconclusive, Nrf2 inh 23µM
CC(=O)Nc1cccc(NC(=O)c2cc(-c3cccnc3)nc3ccc(Cl)cc23)c1	Nrf2 inh inconclusive
O=C(N/N=C1\C/C(=N\NC(=O)c2ccncc2)c2ccccc21)c1ccncc1	Nrf2 activator inconclusive, A549 tox inconclusive, Nrf2 inh 7.3µM
COc1cc(/C=C2/C(=O)N(c3ccc(Br)cc3)N=C2C)cc([N+](=O)[O-])c1O	none (no result: PI4K2A inh, Nrf2 activator, GALK inh, A549 tox, Nrf2 inh)
Cc1ccc2c(c1)C(CS(=O)(=O)NC1CCCC1)NC2 (stereo unspecified)	none (no result: Nrf2 activator, GALK inh, miR-21 reporter, A549 tox, Nrf2 inh)
CCOC(=O)C1=CCC2c3c(c4ccccc4n3C)C(=O)C1N2C(=O)OC(C)(C)C (stereo unspecified)	A549 tox inconclusive, Nrf2 inh 15µM (no result: GALK inh, miR-21 reporter)
CCn1c(SCC(=O)Nc2ccc(C(N)=O)cc2)nc2sc(C)c(C)c2c1=O	none (no result: Nrf2 activator, GALK inh, miR-21 reporter, A549 tox, Nrf2 inh)
CC(C)(C)S(=O)(=O)/C(C#N)=N/Nc1ccc(Cl)cc1	miR-21 reporter inconclusive, A549 tox inconclusive, Nrf2 inh 10µM
O=C(CSc1nc2sc3c(c2c(=O)n1-c1ccc(Cl)cc1)CCC3)Nc1ccc(C(=O)O)cc1	none (no result: Nrf2 activator, GALK inh, miR-21 reporter, A549 tox, Nrf2 inh)
COc1ccc(CNC(=O)Cn2nc(C(F)(F)F)c(Br)c2C)cc1	none
COc1cccc(/C(C)=N/NC(=O)c2cc(-c3cccnc3)nc3ccccc23)c1	Nrf2 inh 21µM
O=C(NCC1CCCN1S(=O)(=O)c1cccs1)c1ccccc1 (stereo unspecified)	Nrf2 inh inconclusive (no result: GALK inh, miR-21 reporter)
COc1ccc(NC(=O)CCCOc2ccc(Cl)c(C)c2)cc1S(=O)(=O)N1CCOCC1	A549 tox inconclusive, Nrf2 inh 18µM (no result: GALK inh, miR-21 reporter)
Cc1ccc(-n2c(Cc3cccs3)nnc2SCC(=O)Nc2cccc3ccccc23)cc1	none (no result: Nrf2 activator, GALK inh, miR-21 reporter, A549 tox, Nrf2 inh)
O=C(NCC1CCCN1S(=O)(=O)c1cccs1)c1ccc(Cl)cc1 (stereo unspecified)	Nrf2 inh 23µM (no result: GALK inh, miR-21 reporter)
CC(=O)c1sc(C(C)(C)C)cc1NC(=O)/C=C/C(=O)O	Nrf2 activator 16µM
